Marburg entry inh – Marburg virus entry inhibition; Marburg virus pseudotyped entry inhibition, cell reporter; Potency, µM (series often up to 37.8 µM), most hits filed as inhibitors; 300,000 compounds, 1.8% hits; calls by dose curve; tested in HEK293 cells
LASV entry inh – Lassa virus entry inhibition; Lassa virus pseudotype entry inhibition, cell reporter; Potency, µM (series often up to 37.9 µM), most hits filed as inhibitors; 300,000 compounds, 1.2% hits; calls by dose curve; tested in HEK293 cells; note: nearly all actives have a fitted effect of over 50% in size
Vaccinia mCherry – vaccinia inhibition (mCherry reporter). Potency, µM (series often up to 36.5 µM), hits mostly inhibitors. 310,000 compounds, 0.63% hits. Vaccinia virus mCherry reporter infection, fluorescence; calls by dose curve; tested in A549 cells; note: nearly all actives have a fitted effect of over 35% in size
Vaccinia Venus – inhibitors of vaccinia virus (Venus reporter); Vaccinia virus Venus reporter expression, fluorescence; Potency, µM (titrated, usually from 36.5 µM), usual class: inhibitors; 330,000 compounds, 0.46% hits; calls by dose curve; tested in A549 cells; note: nearly all actives have a fitted effect of over 30% in size
FMDV inh – antivirals against foot and mouth disease virus; AID 1159524; FMDV antiviral cell-based qHTS; 410,000 compounds, 1.2% hits; Potency, µM (series often up to 57.9 µM), usual class: inhibitors; calls by dose curve; tested in HEK293T cells; note: read-out not given here; nearly all actives have a fitted effect of over 45% in size
Each line names hits and unclear results; the compound was inactive in the other large screens; ! = not active in a repeat. An excerpt weighted towards active compounds, which were near 3.2% of everything screened.

CC(=NNC(=S)N1CCCCCC1)c1cccc2cccnc12	Marburg entry inh inconclusive, LASV entry inh inconclusive, Vaccinia mCherry inconclusive, Vaccinia Venus inconclusive
CCc1ccc(CN(C)CC(=O)Nc2sccc2C#N)cc1	none
CCOC(=O)Nc1ccc(/C=C/c2ccnc3ccccc23)cc1	Vaccinia Venus inconclusive (no result: Marburg entry inh, LASV entry inh, FMDV inh)
CCOc1ccc(CN(C)CC(=O)Nc2ccc([N+](=O)[O-])cc2Cl)cc1	FMDV inh inconclusive
O=C(Nc1ccc(N2CCOCC2)cc1)c1cnccn1	Marburg entry inh inconclusive, LASV entry inh 2.2µM
Cc1csc(NC(=O)c2ccc(Cn3nc(C)c(Br)c3C)o2)n1	Marburg entry inh inconclusive, LASV entry inh 11.2µM, Vaccinia mCherry inconclusive, Vaccinia Venus inconclusive, FMDV inh 22.4µM
COc1ccc(CNC(=O)COC(=O)c2n[nH]c3ccccc23)cc1OC	Marburg entry inh inconclusive, LASV entry inh inconclusive, FMDV inh 11.2µM (no result: Vaccinia mCherry, Vaccinia Venus)
COc1ccc(N(CC(=O)NC2CC3CCC2C3)S(=O)(=O)c2ccccc2)cc1OC (stereo not given)	Marburg entry inh inconclusive, LASV entry inh 8.91µM
CC(=O)Oc1ccc2c(c1)CC[C@@H]1[C@@H]2CC[C@]2(C)[C@@H](O)CC[C@@H]12	none (no result: Marburg entry inh, LASV entry inh)
CCOc1ccc(C(=O)c2cn(CC(=O)Nc3ccc(F)cc3)c3cc4c(cc3c2=O)OCO4)cc1	none
CC1CCN(Cc2c(C(=O)N/N=C/c3cc(Br)ccc3O)nnn2-c2nonc2N)CC1	Marburg entry inh 2µM, LASV entry inh inconclusive, Vaccinia mCherry inconclusive, Vaccinia Venus inconclusive
COc1ccc(CN2CCN(Cc3ccc(C)cc3)CC2)c(OC)c1	Marburg entry inh 10µM
COc1ccc(-c2coc3c(C(=O)Nc4cccnc4)cccc23)c(C)c1	FMDV inh 20µM (no result: Marburg entry inh, LASV entry inh)
N/C(=N\N=C\c1ccc(O)cc1)c1nonc1N	Marburg entry inh 20.6µM, LASV entry inh inconclusive
CC(C)=CCN1C(=O)C2(CC(C)=C[C@@H](C)O2)c2c(Br)cccc21 (stereo not given in full)	none (no result: LASV entry inh, Vaccinia mCherry, Vaccinia Venus, FMDV inh)
Cc1c(Cl)c([N+](=O)[O-])nn1Cc1ccc(C(=O)N/N=C\c2cccc(Br)c2)o1	Marburg entry inh inconclusive, Vaccinia Venus 28µM (no result: Vaccinia mCherry)
COc1cc(CNC(=O)c2ccc3c(c2)c(C)c(C)n3Cc2cccc(C)c2)cc(OC)c1OC	none (no result: Marburg entry inh)
COc1cc(OC)c(OC)cc1/C=C/c1nccc2ccccc12	none (no result: Marburg entry inh, LASV entry inh, FMDV inh)
COC(=O)CNC(=O)Cn1nc(C)c([N+](=O)[O-])c1C	none
Nc1nc(-c2ccc3c(c2)NC(=O)CO3)cs1	none
Cc1cc(C(=O)CSc2nc(N)cc(=O)[nH]2)c(C)n1-c1ccc(OC(F)F)cc1	Marburg entry inh inconclusive, LASV entry inh inconclusive, Vaccinia mCherry inconclusive, Vaccinia Venus inconclusive, FMDV inh 3.5µM
C[C@@H]1O[C@@H](O[C@H]2C[C@@H](O)[C@]3(CO)[C@@H]4C(CC[C@]3(O)C2)[C@@]2(O)CC[C@H](C3COC(=O)C3)[C@@]2(C)C[C@H]4O)[C@H](O)[C@H](O)[C@H]1O (stereo not given in full)	Marburg entry inh 0.82µM, Vaccinia mCherry inconclusive, Vaccinia Venus 1.78µM, FMDV inh inconclusive (no result: LASV entry inh)
CCOC(=O)CCN1C(=O)[C@H]2[C@H]3[C@H](O)[C@H](O)C/C(=N/OCC(C)C)[C@@H]3CC[C@@H]2C1=O	none (no result: LASV entry inh, Vaccinia mCherry, Vaccinia Venus, FMDV inh)
O=C(c1cccs1)N1C[C@H](O)[C@H](n2cc(C3CC3)nn2)C[C@@H]1c1ccccc1	none (no result: Marburg entry inh, Vaccinia mCherry, Vaccinia Venus, FMDV inh)
O=C(Nc1ccc([N+](=O)[O-])cc1)N1CCCCCC1	Marburg entry inh inconclusive
Cc1oc(-c2nc3ccccc3n2C)cc1C(=O)c1ccccc1	Marburg entry inh 11µM, LASV entry inh 2.8µM
Cc1cc2c(=Cc3ccc(N(C)C)cc3)c3ccccc3n2[n+]1C	Marburg entry inh inconclusive, LASV entry inh 2.2µM
Cc1ccc(S(=O)(=O)c2nc(-c3cccs3)oc2SC(C)C)cc1	none
Cc1cccc(Nc2nc(NCc3ccco3)c3ccccc3n2)c1	Marburg entry inh inconclusive, LASV entry inh 5.8µM, Vaccinia mCherry inconclusive, Vaccinia Venus 13µM, FMDV inh 28µM
CCNC(=S)N/N=C/c1cccc(/C=N/NC(=S)NCC)c1	none
COc1ccccc1C(=O)OCc1cc(=O)n2c(C)csc2n1	none (no result: Marburg entry inh)
COCc1cn(CC(C)n2c(=O)c3ccccc3n2Cc2cc(C(C)C)no2)nn1 (stereo not given)	none (no result: Marburg entry inh, LASV entry inh)
Cc1coc2c1C(=O)C(=O)c1c-2ccc2c1CCCC2(C)C	Vaccinia mCherry 10µM!, Vaccinia Venus 11µM! (no result: Marburg entry inh, LASV entry inh)
CCCC[n+]1c(/C=C/c2c(OC)cc(OC)cc2OC)ccc2ccccc21	Vaccinia mCherry 10µM (no result: Marburg entry inh, LASV entry inh, FMDV inh)
Cc1cc(C)n(CCCN2CCC(C(=O)Nc3cccc(-c4cccc(F)c4)c3)CC2)n1	Marburg entry inh 12.6µM, Vaccinia mCherry inconclusive, Vaccinia Venus inconclusive, FMDV inh inconclusive
Cc1nn2c(=O)cc(COC(=O)c3ccc(NC(=O)COc4ccccc4F)cc3)nc2s1	FMDV inh 10µM (no result: Marburg entry inh)
C=CCn1c(O)c(C(CC)=NCc2cc(OC)cc(OC)c2)c(=O)[nH]c1=O	Marburg entry inh inconclusive, LASV entry inh 5.8µM, Vaccinia mCherry inconclusive, Vaccinia Venus inconclusive
COc1oc(=O)c2cc(N)ccc2c1Cl	none (no result: Marburg entry inh, LASV entry inh, Vaccinia mCherry, Vaccinia Venus)
CCCOc1ccc(/C=C/C(=O)Nc2sc(C)c(C)c2C(=O)OCC)cc1OC	none (no result: Marburg entry inh)
CCn1c(=O)cc(OCC(=O)N2CCN(c3cccc(C)c3C)CC2)c2ccccc21	LASV entry inh inconclusive, FMDV inh 20µM
CC1CCN(Cc2c(C(=O)N/N=C/c3cc(Cl)ccc3O)nnn2-c2nonc2N)CC1	Marburg entry inh 3.55µM, LASV entry inh inconclusive, Vaccinia mCherry 5.01µM, Vaccinia Venus inconclusive
COc1ccccc1C(=O)Nc1ccc(C(=O)OCc2cc(=O)n3nc(C)sc3n2)cc1	Vaccinia mCherry inconclusive, Vaccinia Venus inconclusive, FMDV inh 15.8µM (no result: Marburg entry inh)
Cc1nc(SCC(=O)Nc2nc3ccccc3s2)c(C#N)c(C)c1C	Marburg entry inh inconclusive, LASV entry inh inconclusive, FMDV inh 0.1µM (no result: Vaccinia mCherry, Vaccinia Venus)
O=c1c2ccccc2nc(-c2ccccc2)n1-c1ccccc1	none (no result: Marburg entry inh, LASV entry inh, Vaccinia mCherry, Vaccinia Venus)
OCCN1C2=NCCCN2c2ccccc21	Marburg entry inh inconclusive
CCCCCCCCCC[Si](C)(C)CCC(=O)NC(Cc1ccc(C)cc1)c1ccccc1 (stereo not given)	Marburg entry inh 7.9µM! (no result: Vaccinia mCherry, Vaccinia Venus, FMDV inh)
Cc1ccccc1Cn1ccc(NC(=O)CCSc2nc(-c3ccco3)cc(C(F)(F)F)n2)n1	Marburg entry inh 1.1µM! (no result: Vaccinia mCherry)
O=C(NC1CCCCC1)c1ccc(S(=O)(=O)N2CCCCC2)cc1	LASV entry inh 2.1µM (no result: Vaccinia mCherry, Vaccinia Venus)
CCn1c(CNC(=O)c2cccnc2)cc2ccccc21	none (no result: Marburg entry inh, LASV entry inh, Vaccinia mCherry, Vaccinia Venus)
Cc1cc(Br)ccc1SCC(=O)NCC(c1ccco1)N1CCCCC1 (stereo not given)	Marburg entry inh inconclusive
Cc1cccc(C)c1NC(=O)C(c1ccccc1)N1CCC(c2ccccc2)CC1 (stereo not given)	none (no result: Marburg entry inh, LASV entry inh)
Cc1cccc(C)c1Nc1oc(-c2ccccc2)nc1C(C)(C)C	none (no result: LASV entry inh, Vaccinia mCherry, Vaccinia Venus, FMDV inh)
Cc1nc2ccccc2n1CC(=O)c1ccc(O)c(O)c1	none (no result: Marburg entry inh, LASV entry inh)
CCOc1cc(/C=N/Nc2cccc(C(=O)O)c2)ccc1OC(=O)c1ccccc1	Marburg entry inh inconclusive, LASV entry inh inconclusive, FMDV inh 3.98µM
CC(OC(=O)c1ccccc1OCC(=O)Nc1ccc(Br)cc1)C(=O)NC1CCCC1 (stereo not given)	none (no result: Marburg entry inh, LASV entry inh, FMDV inh)
CC(=O)c1ccc(NC(=O)Cn2c(=O)c3cccn3c3ccccc32)cc1	LASV entry inh 1.8µM (no result: Marburg entry inh)
Cc1c(C(=O)NCc2ccc(Cl)cc2)sc2nc3n(c(=O)c12)CCC3	none (no result: Marburg entry inh)

Assay outcomes: PubChem, National Center for Advancing Translational Sciences (NCATS)
